From PubChem BioAssay AID1240 (Sanford-Burnham Center for Chemical Genomics, 2008) come the findings set out here.

SMILES strings stand for the structures. In all, about 50,000 compounds went through this assay and about 800 (1.6%) showed an effect of 50% or more. This excerpt belongs to a sample that is enriched for strong results.

Sequence of Bcl-2-like protein 10 (Homo sapiens) (Q9HD36 whole entry, looked up): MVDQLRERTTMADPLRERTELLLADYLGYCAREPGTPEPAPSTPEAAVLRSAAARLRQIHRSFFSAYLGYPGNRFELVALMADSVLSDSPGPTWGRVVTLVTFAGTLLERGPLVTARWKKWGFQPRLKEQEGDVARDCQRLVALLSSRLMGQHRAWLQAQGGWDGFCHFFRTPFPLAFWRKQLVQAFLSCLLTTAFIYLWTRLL

The assay concerns the target Bcl-2-like protein 10 (Homo sapiens) (UniProt Q9HD36). As to the kind of experiment: TR3 peptide-Bcl-B binding displacers, biochemical primary FP assay, phenotype converters (AID 1240).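 Further: 0% = Bcl-B with tracer peptide and DMSO and 100% = tracer peptide lacking Bcl-B.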 The settings on record: GST-Bcl-B / FITC-TR3 peptide fluorescence polarization; stronger effect = higher value; compound at 3.75 mg/L.
Take `O=C(NCC1CCCO1)c1ccc(C2SCC(=O)N2Cc2ccccc2)cc1` (configuration not stated): the displacement was -12.3%.

For the compound `CCCS(=O)(=O)c1c(S(=O)(=O)CCC)c2c(C)cccn2c1C(N)=O`, the displacement is -9.8%.

`CCCCNc1cc(=O)n(C)c(=O)n1C`: the displacement was 6.5%.

Consider `COc1ccc(-c2cc(C(=O)Nc3ccccc3F)c3ccccc3n2)c(OC)c1`, for which the displacement amounted to 82.3%.

Take `Cc1ccc(-c2csc(/C(C#N)=C/c3sccc3C)n2)cc1C`: the displacement turned out to be 11.7%.

As to `Cc1ccc(-c2csc(/C(C#N)=C\c3ccc(C)s3)n2)cc1`, the displacement was -2.9%.

As for `COC(C)(C)c1cc(-c2cccc3ccccc23)nc(N)n1`, the displacement was 0%.

For the compound `Brc1ccc2nc(N3CCNCC3)nc(-c3ccccc3)c2c1`, the displacement was -8.1%.

Take `C=C(NC(C)=O)C(=O)c1ccc([N+](=O)[O-])cc1`: the displacement came out at 18.9%.

In the case of `Cc1ccc([N+](=O)[O-])cc1S(=O)(=O)N1CCOCC1`, the displacement was 5.1%.

Take `COc1ccc(C=C2C(=O)N(C)C(=O)N(C)C2=O)cc1OC`: the displacement is 0.6%.

In the case of `COc1cc([N+](=O)[O-])ccc1-c1ccc(/C=C2\C(=O)NC(=O)N(c3ccccc3)C2=O)o1`, the displacement was 132%.

On to `O=C(c1ccc(N2CCN(C(=O)c3ccccc3F)CC2)cc1)c1cccc(F)c1`, for which the displacement was found to be -53.4%.

As for `Cc1ccc(-c2nn(-c3ccccc3)cc2/C=C(\C#N)C(N)=O)o1`, the displacement was 61.7%.

`CCOC(=O)c1c(NC(=S)NC(=O)/C=C/c2ccco2)sc(C)c1C`: the displacement was 23.9%.

With `O=C(O)CCN1C(=O)/C(=C/c2ccc(-c3ccc([N+](=O)[O-])cc3)o2)SC1=S`, the displacement was determined as -59.7%.

In the case of `O=C1NC(=O)N(c2ccc(Cl)cc2)C(=O)/C1=C\c1ccc(-c2ccc(C(=O)O)c(Cl)c2)o1`, the displacement stood at -7.8%.

Regarding `O=C1OC(c2ccccc2)=C/C1=C\c1c(Cl)cccc1Cl`, the displacement is -5.8%.

Consider `COc1cc(/C=C2\C(=O)NC(=O)N(c3ccc(C)cc3)C2=O)ccc1OCc1ccccc1`, for which the displacement is 38.6%.

As for `Cc1c(NC(=O)/C=C/c2cn(-c3ccccc3)nc2-c2ccccc2)c(=O)n(-c2ccccc2)n1C`, the displacement came out at 70%.

As to `COc1ccc(NC(=O)c2c(NC(=O)c3ccccc3)sc3c2CCCC3)cc1`, the displacement was 5.7%.

Take `Cc1ccc(/C=C2\N=C(c3ccc(Cl)cc3)OC2=O)cc1`: the displacement is 0%.

On to `CCCC1CCc2nc3ccccc3c(C(=O)O)c2C1` (configuration not stated), for which the displacement was -10.4%.

As for `CCOC(=O)C1=C(O)/C(=C\c2ccccc2[N+](=O)[O-])N=C1C`, the displacement is 15.7%.

Consider `CC(=O)n1cc(Nc2ccccc2C(=O)O)c2ccccc21`, for which the displacement amounted to -3%.

Consider `CCOC(=O)/C=C/C(=O)Nc1sc(C)c(C)c1C(N)=O`, for which the displacement is -2%.

Turning to `Cc1ccccc1C(=O)N1CCN(c2nc3ccc([N+](=O)[O-])cc3s2)CC1`, the displacement is 161%.

As for `Cc1cc(/C=C2/NC(=S)NC2=O)c(C)n1-c1cccc(Cl)c1`, the displacement worked out at -12.9%.

On to `O=C(/C=C/c1ccc(-c2cccc(C(F)(F)F)c2)o1)c1ccc(F)cc1`, for which the displacement is -28.8%.

For the compound `CS(=O)(=O)N(CC(=O)NCc1ccncc1)c1ccc(Oc2ccccc2)cc1`, the displacement is 10.2%.

With `COCCNC(=O)Cc1ccc(Br)cc1`, the displacement was 13.1%.

For the compound `Cc1cc(C)cc(OCC(=O)N2CCN(c3ccc([N+](=O)[O-])cc3)CC2)c1`, the displacement is -3.5%.

Take `COc1ccc(-c2nc3ccccc3o2)cc1NC(=O)c1ccc(Br)o1`: the displacement amounted to 63%.

For `O=c1c2c(nc3cc(-c4cccs4)[nH]n13)CCS2`, the displacement came to 75.8%.

As to `O=C(NCc1ccc2c(c1)OCO2)c1ccccc1F`, the displacement is 14.1%.

As to `CCOc1ccc(N2C(=O)S/C(=C\c3ccc(C)cc3)C2=O)cc1`, the displacement amounted to -5.8%.

With `O=C(Nc1cccc(-c2nc3ccccc3s2)c1)c1ccc2c(c1)OCCO2`, the displacement is 5.6%.

Regarding `N/C(=N\c1nc2ccccc2o1)NC(=O)c1ccccc1`, the displacement came out at -10.3%.

Turning to `COc1ccc(CCNC(=O)c2c(Cl)ccc(Cl)c2OC)cc1OC`, the displacement amounted to 57%.

For `O=C(CSCC(=O)Nc1ccccc1)NCc1ccco1`, the displacement is -20.8%.

On to `O=C(Nc1ccc(-c2nc3ccccc3s2)cc1)c1cc2ccccc2o1`, for which the displacement was -6.9%.

In the case of `COc1ccc(N2C(=O)NC(=O)/C(=C/c3cccc(O)c3)C2=O)cc1`, the displacement is -6.3%.

Take `CCCCOC(=O)Nc1ccc(S(=O)(=O)Nc2cc(C)ccc2C)cc1`: the displacement turned out to be 7.1%.

Turning to `CCOc1ccc(-c2cc(C(=O)Nc3nnc(C)s3)c3ccccc3n2)cc1`, the displacement is 6.3%.

`C(#Cc1ccccc1)CN1CCOCC1`: the displacement was 2.4%.

`O=CN1CCN(c2nc(-c3ccccc3)c3cc(Br)ccc3n2)CC1`: the displacement is 84.9%.

Take `O=C1N/C(=N\N=C\c2ccccc2O)SC1Cc1ccc(Cl)cc1` (configuration not stated): the displacement is 8.7%.

Take `CCN(CC)CCNc1nc2nonc2nc1NCCN(CC)CC`: the displacement amounted to -0.5%.

As to `CCn1cc(/C=C2\C(=O)NC(=O)N(c3ccc(Cl)cc3)C2=O)c2ccccc21`, the displacement was determined as -18.6%.

As for `Cc1ccc2c(c1)NC(c1ccc(F)cc1)C1=C(CC(C)(C)CC1=O)N2` (configuration not stated), the displacement turned out to be 17.8%.

As to `O=C(Cn1cc(/C=C2/C(=O)NC(=S)N(c3ccccc3F)C2=O)c2ccccc21)Nc1ccccc1`, the displacement is 30.7%.

For `CCCCOc1ccc(C=C2C(=O)N(C)C(=O)N(C)C2=O)cc1`, the displacement was 8.8%.

As for `CC(=O)NC1=NC(=O)/C(=C\c2ccc(C(C)(C)C)cc2)S1`, the displacement is 11.4%.

On to `O=c1/c(=C/c2ccc(-c3ccc(Cl)cc3)o2)sc2nc3ccccc3n12`, for which the displacement came out at 10.9%.

In the case of `COc1cccc(N2C(=O)NC(=O)/C(=C/C=C/c3ccco3)C2=O)c1`, the displacement was found to be -47.4%.

On to `CC(=O)NC1=NC(=O)/C(=C\c2ccc(Br)o2)S1`, for which the displacement was found to be 1.4%.

With `O=C1NC(=O)N(c2ccc(Cl)cc2)C(=O)/C1=C\c1ccc(N2CCCC2)cc1`, the displacement is 71.4%.

Regarding `O=C(/C=C/c1cccc(C(F)(F)F)c1)Nc1ccccc1[N+](=O)[O-]`, the displacement is 7%.

`COc1ccc(/C=C2\SC(N3CCCCCC3)=NC2=O)cc1OC`: the displacement came to -1.9%.

For `COc1ccc(NC(=O)CCN2C(=O)/C(=C/c3cccs3)SC2=S)cc1`, the displacement stood at 82.8%.

For `O=C1C2C3C=CC(O3)C2C(=O)N1c1ccccc1I` (configuration not stated), the displacement is 17.8%.

On to `Cc1ccccc1OCC(=O)Nc1ccc(I)cc1Cl`, for which the displacement is 9.5%.

In the case of `CCCC(=O)Nc1ccc(-c2nc3cc(C)c(C)cc3o2)c(O)c1`, the displacement worked out at 96.8%.

Consider `Cc1ccc(S(=O)(=O)NN2C(=O)/C(=C/c3ccc(F)cc3)SC2=S)cc1`, for which the displacement came to 2%.

As for `CCn1c2ccccc2c2cc(C=Nc3ccccc3C(=O)Nc3ccccc3)ccc21`, the displacement is -5.9%.

For the compound `COc1ccc(Br)cc1Cn1c(=O)[nH]c2cc(C(F)(F)F)ccc21`, the displacement is -5.6%.

Take `CC(=O)SCCC(=O)N1CCn2c3c(c4cc(C)ccc42)CCCC31` (configuration not stated): the displacement worked out at 14.3%.

With `O=C1c2ccccc2C(=O)N1CCc1nc2ccccc2c(=O)n1-c1ccc(Br)cn1`, the displacement is -10.3%.

Regarding `Cc1cc(OCC(=O)NC(C)c2ccccc2)cc(C)c1Cl` (configuration not stated), the displacement stood at 1.4%.

With `COc1nccc(NCc2ccccc2)c1C#N`, the displacement stood at -12.3%.

`CCOc1c(Br)cc(/C=C2/C(=O)N(c3ccccc3)N=C2C)cc1OC`: the displacement stood at -0.6%.

`COc1cc(/C=c2/sc3nc4ccccc4n3c2=O)cc(I)c1OCc1ccccc1`: the displacement turned out to be 74.2%.

As to `COc1ccc(OC)c(/C=C2\SC(=S)N(c3ccccc3C)C2=O)c1`, the displacement worked out at 158%.

On to `NC(=S)N/N=C/c1cccn1-c1ccc([N+](=O)[O-])cc1`, for which the displacement was found to be -1%.

As to `CCOc1cc(OCC)cc(C(=O)Nc2ccc(-c3nc4ccc(C)cc4o3)cc2)c1`, the displacement was determined as -16.6%.

`O=C(Nc1ccc(Cl)c(Cl)c1)c1ccc([N+](=O)[O-])o1`: the displacement was -8%.

As to `O=C(NCCCn1ccnc1)c1ccccc1Br`, the displacement turned out to be -8.7%.
